Results from PubChem BioAssay AID1159580 (chemical genetic matrix, 2015).
About 2,000 (36%) of roughly 5,500 compounds were called active. Roughly 18% stayed inconclusive and do not appear here. Cut-off read from the data, not from the text of the source: active = normalized growth mostly below about 0.91 (no sharp cut-off); inconclusive = no clear call, values can overlap the other calls; inactive = mostly above about 0.92. The list shows a part of the results.

Assay: chemical genetic growth profiling, strain panel (AID 1159580);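 note: tested at 20 µM; growth read once vehicle control cultures reached saturation at 30 °C; 1 = growth at the plate median or of vehicle wells; lower values mean less growth of the strain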
Conditions: S. cerevisiae deletion strains, growth OD
[1] = locus YAR019C, strain CDC15, hits give low values
[2] = locus YBL105C, strain PKC1, hits give low values
[3] = locus YBR135W, strain CKS1, hits give low values
[4] = locus YBR136W, strain MEC1, hits give low values
[5] = locus YBR160W, strain CDC28, hits give low values
[6] = locus YDL017W, strain CDC7, hits give low values
[7] = locus YDL028C, strain MPS1, hits give low values
[8] = locus YDL101C, strain DUN1, hits give low values
[9] = locus YDL108W, strain KIN28, hits give low values
[10] = locus YDL132W, strain cdc53, hits give low values
[11] = locus YDL214C, strain PRR2, hits give low values
[12] = locus YDR052C, strain DBF4, hits give low values
[13] = locus YDR054C, strain cdc34, hits give low values
[14] = locus YDR226W, strain ADK1, hits give low values
[15] = locus YDR477W, strain SNF1, hits give low values
[16] = locus YER123W, strain YCK3, hits give low values
[17] = locus YER133W, strain GLC7, hits give low values
[18] = locus YFL009W, strain cdc4, hits give low values
[19] = locus YFL029C, strain CAK1, hits give low values
[20] = locus YFR003C, strain YPI1, hits give low values
[21] = locus YFR019W, strain FAB1, hits give low values
[22] = locus YFR028C, strain CDC14, hits give low values
[23] = locus YGR040W, strain KSS1, hits give low values
[24] = locus YGR052W, strain FMP48, hits give low values
[25] = locus YGR092W, strain DBF2, hits give low values
[26] = locus YHR030C, strain SLT2, hits give low values
[27] = locus YHR079C, strain IRE1, hits give low values
[28] = locus YHR082C, strain KSP1, hits give low values
[29] = locus YHR205W, strain SCH9, hits give low values
[30] = locus YIL147C, strain SLN1, hits give low values
[31] = locus YJL095W, strain BCK1, hits give low values
[32] = locus YJL128C, strain PBS2, hits give low values
[33] = locus YJL157C, strain FAR1, hits give low values
[34] = locus YJR016C, strain ILV3, hits give low values
[35] = locus YJR066W, strain TOR1 (second series), hits give low values
[36] = locus YJR066W, strain TOR1, hits give low values
[37] = locus YKL048C, strain ELM1, hits give low values
[38] = locus YKL067W, strain YNK1, hits give low values
[39] = locus YKL101W, strain HSL1, hits give low values
[40] = locus YKL193C, strain SDS22, hits give low values
[41] = locus YKL203C, strain TOR2, hits give low values
[42] = locus YLR113W, strain HOG1, hits give low values
[43] = locus YLR133W, strain CKI1, hits give low values
[44] = locus YLR403W, strain SFP1, hits give low values
[45] = locus YML070W, strain DAK1, hits give low values
[46] = locus YMR001C, strain CDC5, hits give low values
[47] = locus YMR205C, strain PFK2 (second series), hits give low values
[48] = locus YMR277W, strain FCP1, hits give low values
[49] = locus YNL006W, strain LST8, hits give low values
[50] = locus YNL020C, strain ARK1, hits give low values
[51] = locus YNL161W, strain CBK1, hits give low values
[52] = locus YNL183C, strain NPR1, hits give low values
[53] = locus YNL207W, strain RIO2, hits give low values
[54] = locus YNL222W, strain SSU72, hits give low values
[55] = locus YNL307C, strain MCK1 (second series), hits give low values
[56] = locus YOL078W, strain AVO1, hits give low values
[57] = locus YOL136C, strain PFK27, hits give low values
[58] = locus YOR061W, strain CKA2, hits give low values
[59] = locus YOR119C, strain RIO1, hits give low values
[60] = locus YOR231W, strain MKK1, hits give low values
[61] = locus YOR329C, strain SCD5, hits give low values
[62] = locus YPL031C, strain PHO85, hits give low values
[63] = locus YPL153C, strain RAD53, hits give low values
[64] = locus YPL204W, strain HRR25, hits give low values
[65] = locus YPL209C, strain IPL1, hits give low values
[66] = locus YPL256C, strain CLN2, hits give low values
[67] = locus YPR025C, strain CCL1, hits give low values
[68] = locus YPR106W, strain ISR1, hits give low values
[69] = locus YPR111W, strain DBF20, hits give low values
[70] = strain NNK1, hits give low values
[71] = strain TSCII, hits give low values

Measured: normalized growth

O=S(=O)(Nc1csc(C(F)(F)F)c1-c1ccccc1)c1cc(Br)c(Br)s1
active: [26] 0.305 | [42] 0.8 | [66] 0.712
inactive: [1] 0.957 | [2] 0.952 | [3] 0.96 | [4] 0.93 | [5] 0.961 | [6] 0.955 | [7] 0.935 | [8] 0.968 | [9] 0.939 | [10] 0.971 | [11] 0.927 | [12] 0.961 | [13] 0.96 | [14] 0.953 | [15] 0.91 | [16] 0.899 | [17] 0.959 | [18] 0.968 | [19] 0.949 | [20] 0.961 | [21] 0.852 | [22] 0.974 | [23] 0.912 | [24] 0.873 | [25] 0.804 | [27] 0.814 | [28] 0.654 | [29] 0.887 | [30] 0.951 | [31] 0.911 | [32] 0.956 | [33] 0.948 | [34] 0.962 | [35] 0.962 | [36] 0.861 | [37] 0.894 | [38] 0.943 | [39] 0.79 | [40] 0.964 | [41] 0.964 | [43] 0.871 | [44] 0.906 | [45] 0.897 | [46] 0.957 | [47] 0.907 | [48] 0.968 | [49] 0.973 | [50] 0.837 | [51] 0.957 | [52] 0.814 | [53] 0.959 | [54] 0.955 | [55] 0.81 | [56] 0.964 | [57] 0.878 | [58] 0.696 | [59] 0.948 | [60] 0.879 | [61] 0.954 | [62] 0.844 | [63] 0.88 | [64] 0.89 | [65] 0.96 | [67] 0.958 | [68] 0.961 | [69] 0.943 | [70] 0.966 | [71] 0.963

O=S(=O)(NCc1cc(Cl)cc(Cl)c1)c1cc(C(F)(F)F)cc(C(F)(F)F)c1
active: [26] 0.621 | [42] 0.803
inactive: [1] 1 | [2] 0.994 | [3] 0.998 | [4] 0.998 | [5] 0.998 | [6] 0.998 | [7] 0.994 | [8] 0.994 | [9] 0.997 | [10] 0.987 | [11] 0.935 | [12] 0.996 | [13] 0.985 | [14] 0.992 | [15] 0.912 | [16] 0.907 | [17] 0.928 | [18] 0.992 | [19] 1 | [20] 0.996 | [21] 0.902 | [22] 0.997 | [23] 0.894 | [24] 0.878 | [25] 0.881 | [27] 0.835 | [28] 0.896 | [29] 0.908 | [30] 0.996 | [31] 0.875 | [32] 0.923 | [33] 0.926 | [34] 0.995 | [35] 0.947 | [36] 0.955 | [37] 0.954 | [38] 0.961 | [39] 0.907 | [40] 0.998 | [41] 0.982 | [43] 0.918 | [44] 0.939 | [45] 0.915 | [46] 0.996 | [47] 0.954 | [48] 0.996 | [49] 0.991 | [50] 0.899 | [51] 0.999 | [52] 1.01 | [53] 1 | [54] 0.996 | [55] 0.765 | [56] 0.997 | [57] 0.895 | [58] 0.935 | [59] 0.982 | [60] 0.933 | [61] 0.995 | [62] 0.897 | [63] 0.912 | [64] 0.888 | [65] 0.997 | [66] 0.87 | [67] 0.995 | [68] 0.997 | [69] 0.989 | [70] 0.988 | [71] 0.999

Cc1noc(C)c1S(=O)(=O)Nc1csc(C(F)(F)F)c1-c1ccccc1
inactive: [1] 0.976 | [2] 0.982 | [3] 0.983 | [4] 0.978 | [5] 0.982 | [6] 0.979 | [7] 0.973 | [8] 0.97 | [9] 0.985 | [10] 0.977 | [11] 0.997 | [12] 0.979 | [13] 0.973 | [14] 0.979 | [15] 1.04 | [16] 1.05 | [17] 1.02 | [18] 0.969 | [19] 0.979 | [20] 0.983 | [21] 1.01 | [22] 0.97 | [23] 1.04 | [24] 1.12 | [25] 1.02 | [26] 1.09 | [27] 1.06 | [28] 1.08 | [29] 1 | [30] 0.975 | [31] 1.07 | [32] 0.957 | [33] 1.01 | [34] 0.982 | [35] 1.04 | [36] 1.07 | [37] 0.973 | [38] 1 | [39] 0.978 | [40] 0.976 | [41] 1.08 | [42] 1.04 | [43] 1.01 | [44] 1.05 | [45] 1.04 | [46] 0.971 | [47] 0.995 | [48] 0.98 | [49] 0.98 | [50] 0.993 | [51] 0.972 | [52] 1.06 | [53] 0.978 | [54] 0.98 | [55] 1 | [56] 0.978 | [57] 1.02 | [58] 0.985 | [59] 1.02 | [60] 1.05 | [61] 0.975 | [62] 1.03 | [63] 1.04 | [64] 1.04 | [65] 0.975 | [66] 1.01 | [67] 0.98 | [68] 0.981 | [69] 0.97 | [70] 0.964 | [71] 0.983
